Results taken from PubChem BioAssay (NCATS).
For part of these data: Entries with a potency or affinity are not part of this list. The source made the active and inactive calls. The rule behind the calls is not given here.

Legend:
[1] = Ebola virus entry assay, green fluorescence channel
[2] = Ebola virus entry assay, blue channel fluorescence
[3] = Ebola virus entry assay, green channel fluorescence

Measured: efficacy
Throughout, for efficacy: 0% is about no effect.

O=C1c2ccccc2CCc2ccccc21
inactive: [1] 12.1% | [2] | [3]

CCOC(N)=O
inactive: [1] -34.6% | [2] | [3]

Cc1cccc(C)c1NC(=O)CC12CCCN1CCC2
inactive: [1] -14.9% | [2] | [3]

CC[C@H](C)[C@H](N)C(=O)O
inactive: [1] -38.6% | [2] | [3]

O=C(O)c1ccccc1C(=O)Nc1ccc(S(=O)(=O)Nc2nccs2)cc1
inactive: [1] -12.6% | [2] | [3]

O=S(=O)(O)c1ccc2nc(-c3ccccc3)[nH]c2c1
inactive: [1] -32.6% | [2] | [3]

Cc1cc(=O)n(-c2ccccc2)n1C
inactive: [1] -22% | [2] | [3]

COc1cc(C(=O)NC2CCCNC2)cc(OC)c1OC (stereo not given)
inactive: [1] -16% | [2] | [3]

O=C1CC(c2ccc(Cl)cc2)CC(=O)N1
inactive: [1] -27.6% | [2] | [3]

CC(=O)Nc1ccc(OCC(O)CNC(C)C)cc1 (stereo not given)
inactive: [1] -28.6% | [2] | [3]

Nc1cc(=O)[nH]c(N)n1
inactive: [1] -17.6% | [2] | [3]

O=C(CO)[C@@H](O)[C@H](O)[C@@H](O)CO
inactive: [1] 18.6% | [2] | [3]

Cn1c(=O)c2c(ncn2CCO)n(C)c1=O
inactive: [1] -37.9% | [2] | [3]

O=C(OCCN1CCOCC1)c1cccnc1Nc1cccc(C(F)(F)F)c1
inactive: [1] -15.5% | [2] | [3]

CC(=O)[C@H]1CC[C@H]2[C@@H]3C[C@H](C)C4=CC(=O)CC[C@]4(C)[C@H]3[C@@H](O)C[C@]12C
inactive: [1] -17.9% | [2] | [3]

CCCCCCCCCCCCCCCC(=O)O
inactive: [1] -6.91% | [2] | [3]

CCCCOC(=O)c1ccc(O)cc1
inactive: [1] -26.2% | [2] | [3]

CCN(CCO)CCn1c(Cc2ccccc2)nc2c1c(=O)n(C)c(=O)n2C
inactive: [1] 27.5% | [2] | [3]

O=S(=O)(O)c1ccc(O)cc1
inactive: [1] 20.2% | [2] | [3]

CCCOc1ccc2c(c1)CC[C@@H]1[C@@H]2CC[C@]2(C)C(OC)CC[C@@H]12 (stereo not given in full)
inactive: [1] -11.2% | [2] | [3]

CC(=O)Nc1ccc(OC(=O)c2ccccc2OC(C)=O)cc1
inactive: [1] -28.5% | [2] | [3]

CC(C)(C(=O)c1cccnc1)c1cccnc1
inactive: [1] 15.8% | [2] | [3]

C[N+]1(C)[C@@H]2CC(OC(=O)[C@H](CO)c3ccccc3)C[C@H]1[C@@H]1O[C@@H]12 (stereo not given in full)
inactive: [1] 12.9% | [2] | [3]

CCc1cccc(CC)c1NC(=O)CN(CC(=O)O)CC(=O)O
inactive: [1] 15.2% | [2] | [3]

CC[N+](CC)(CCNC(=O)C(=O)NCC[N+](CC)(CC)Cc1ccccc1Cl)Cc1ccccc1Cl
inactive: [1] -9.71% | [2] | [3]

CCC(=O)c1c(O)cc(O)cc1O
inactive: [1] 21.1% | [2] | [3]

Cc1cc(OI)c(C(C)C)cc1-c1cc(C(C)C)c(OI)cc1C
inactive: [1] 13.6% | [2] | [3]

COc1cc(/C=C/C(=O)O[C@H]2CC[C@]34C[C@]35CC[C@]3(C)[C@@H]([C@H](C)CCC=C(C)C)CC[C@@]3(C)[C@@H]5CC[C@H]4C2(C)C)ccc1O
inactive: [1] -25.4% | [2] | [3]

O=C(O)CCc1nc2ccccc2[nH]1
inactive: [1] -21.2% | [2] | [3]

Nc1ccc(S(N)(=O)=O)cc1
inactive: [1] -20.5% | [2] | [3]

CCC(Cc1c(I)cc(I)c(N)c1I)C(=O)O (stereo not given)
inactive: [1] -15.6% | [2] | [3]

COc1ccc(-c2ccc3cc(C(=O)O)ccc3c2)cc1C12CC3CC(CC(C3)C1)C2
inactive: [1] 13% | [2] | [3]

NS(=O)(=O)c1ccc(NC(=O)CCC(=O)O)cc1
inactive: [1] 9.25% | [2] | [3]

CN(C)CCN(Cc1ccsc1)c1ccccn1
inactive: [1] -18.4% | [2] | [3]

CC(N=C(NC#N)Nc1ccncc1)C(C)(C)C (stereo not given)
inactive: [1] -23.2% | [2] | [3]

COc1ccc(S(=O)(=O)Nc2nnc(CC(C)C)s2)cc1
inactive: [1] -19% | [2] | [3]

Nc1ncnc(Nc2ccccc2)n1
inactive: [1] -14.2% | [2] | [3]

NNC(=O)c1ccncc1
inactive: [1] 13.1% | [2] | [3]

O=C(O)CCCCC1CCSS1 (stereo not given)
inactive: [1] -16.3% | [2] | [3]

Clc1cccc(Cl)c1NC1=NCCN1
inactive: [1] -12.5% | [2] | [3]

Cc1cc(CCCOc2c(C)cc(-c3noc(C(F)(F)F)n3)cc2C)on1
inactive: [1] 12.1% | [2] | [3]

CC(COc1ccccc1)NN (stereo not given)
inactive: [1] -13% | [2] | [3]

CCCCCCCC(=O)OCC(COC(=O)CCCCCCC)OC(=O)CCCCCCC
inactive: [1] 8.07% | [2] | [3]

CC(=O)Oc1ccc(C)cc1
inactive: [1] 12.2% | [2] | [3]

CCCCCCOc1ccccc1C(N)=O
inactive: [1] -13.5% | [2] | [3]

CN1CCN(CC(=O)N2c3ccccc3C(=O)Nc3cccnc32)CC1
inactive: [1] -20.7% | [2] | [3]

CC(=O)Oc1cccc(O)c1
inactive: [1] -10.5% | [2] | [3]

CC(=O)Nc1ccccc1
inactive: [1] -20.9% | [2] | [3]

CCCCCCCCCCCCOCCO
inactive: [1] -11.3% | [2] | [3]

Cc1cc(O)c2c(O)c3c(O)cccc3cc2c1
inactive: [1] 34.7% | [2] | [3]

CCCCCCCCCCCC(=O)[O][Sn]([CH2]CCC)([CH2]CCC)[O]C(=O)CCCCCCCCCCC
inactive: [1] -17.6% | [2] | [3]

Oc1ccc(OCc2ccccc2)cc1
inactive: [1] 14.9% | [2] | [3]

Cc1onc(-c2ccccc2)c1C(=O)Cl
inactive: [1] 6.34% | [2] | [3]

CC(=O)OCC(=O)[C@@]1(O)[C@H](C)C[C@H]2[C@@H]3CCC4=CC(=O)C=C[C@]4(C)[C@@]3(F)[C@@H](O)C[C@@]21C
inactive: [1] 26.4% | [2] | [3]

NS(=O)(=O)c1cc(C(=O)NN2C[C@H]3[C@H]4CCC(C4)[C@H]3C2)ccc1Cl
inactive: [1] -15.5% | [2] | [3]
